The nature of assay [1]: Viability qHTS for spleen associated tyrosine kinase inhibitor (SYKi) naive MV4-11 cells (AID 1963823). Also: nearly all actives have a fitted effect of over 40% in size. In outline: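 qHTS, SYK inhibitor-naive MV4-11; 500 cells/well; 72 hr compound exposure, 37 C; CellTiter-Glo added, 10 min RT; luminescence read.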
Background: In qHTS, concentration-response curves come from the screen itself.

Assay [2] is described as follows: Viability qHTS for spleen associated tyrosine kinase inhibitor (SYKi) drug resistant MV4-11 cells (AID 1963824). Also: nearly all actives have a fitted effect of over 35% in size. In outline:
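SYK-inhibitor-resistant MV4-11 AML cells were seeded at 500 per well onto compound and cultured 72 hours (37 °C, 5% CO2). CellTiter-Glo was then added, and after 10 min at room temperature, luminescence gave viability.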

Our source for the Potency values is PubChem BioAssay (NCATS).

The structures appear in SMILES notation. Records with an inconclusive call do not appear. Calls of active or inactive are those of the source. Calls follow the shape of the dose curve; as a rule, active = well fitted cell-killing curve with a large enough effect; inconclusive = small, poorly fitted or top-dose-only effect, or effect the other way; inactive = no such curve, though single readings can be large or run the other way.
Potency is read from the fitted curve at half-maximal effect.

In the case of `OC[C@H]1O[C@@H](OCCc2ccccc2)[C@H](O)[C@@H](O)[C@@H]1O`, the Potency entry in assay [1] and in assay [2] was “inactive” each time.
As for `CC/C=C\CCO[C@@H]1O[C@H](CO[C@@H]2OC[C@H](O)[C@H](O)[C@H]2O)[C@@H](O)[C@H](O)[C@H]1O`, the Potency entry in assay [1] and in assay [2] was “inactive” throughout.
On to `COC(=O)C1=CO[C@@H](O[C@@H]2O[C@H](CO)[C@@H](O)[C@H](O)[C@H]2O)[C@@H]2[C@@](C)(O)[C@@H](O)C[C@]12O`, for which the Potency result in assay [1] and in assay [2] was “inactive” in each case.
Consider `C=C1C(=O)O[C@@H]2C[C@@H](C)[C@]34C[C@]5(C(=O)O[C@H]6CC(C)=C([C@H](C)CCCO)[C@H](OC(=O)C(C)CC)[C@H]65)[C@@H](C(C)=C3C[C@@H]12)[C@H]4OC(C)=O` (stereo not given in full), for which the results for the Potency in assay [1] and in assay [2] were 3060 nM (active) and 2430 nM (active), respectively.
With `Cc1ccc(C2(C(=O)N3CCC(n4nc(-c5ccccc5)oc4=O)CC3)CC2)cc1`, the Potency result in assay [1] and in assay [2] was “inactive” each time.
Consider `COC(=O)CCc1cc2ccoc2c(OC)c1O[C@@H]1O[C@H](CO)[C@@H](O)[C@H](O)[C@H]1O`, for which the Potency result in assay [1] and in assay [2] was “inactive” each time.
As to `Cc1c[nH]c2nccc(Oc3c(F)cc(Nc4cc(Cl)nc(N)n4)cc3F)c12`, the Potency was 517 nM (active) in assay [1] and 731 nM (active) in assay [2].
The like results for `CCN(CCN(C)C)C(=O)CNCc1cc(C(N)=O)ccn1` were, in that order, “inactive” and “inactive”.
With `Cc1cc(O)c(C(C)C)cc1O[C@@H]1O[C@H](CO)[C@@H](O)[C@H](O)[C@H]1O`, the Potency entry in assay [1] and in assay [2] was “inactive” each time.
In the case of `CC(O)(C(=O)C1CC1(CO)COC1OC(CO)C(O)C(O)C1O)C1C(O)CC2C3CC=C4CC(O)CC(O)C4(C)C3C(O)CC21C` (stereo not given), the Potency in assay [1] and in assay [2] was 217 nM (active) throughout.
